Compound activity from PubChem BioAssay.
CHT PAM – allosteric activators of human choline transporter CHT; B-score at 10 µM; Q9GZV3; actives 0.49% (n = 310,000); CHT-expressing cells, membrane potential dye, choline EC20; stronger effect = higher value; LV-AA mutant CHT in HEK293 cells;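 active = initial fluorescence not abnormally high and integrated response B-score, plate-corrected, over 3 SD above library mean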
Target sequence (Q9GZV3 whole entry, looked up): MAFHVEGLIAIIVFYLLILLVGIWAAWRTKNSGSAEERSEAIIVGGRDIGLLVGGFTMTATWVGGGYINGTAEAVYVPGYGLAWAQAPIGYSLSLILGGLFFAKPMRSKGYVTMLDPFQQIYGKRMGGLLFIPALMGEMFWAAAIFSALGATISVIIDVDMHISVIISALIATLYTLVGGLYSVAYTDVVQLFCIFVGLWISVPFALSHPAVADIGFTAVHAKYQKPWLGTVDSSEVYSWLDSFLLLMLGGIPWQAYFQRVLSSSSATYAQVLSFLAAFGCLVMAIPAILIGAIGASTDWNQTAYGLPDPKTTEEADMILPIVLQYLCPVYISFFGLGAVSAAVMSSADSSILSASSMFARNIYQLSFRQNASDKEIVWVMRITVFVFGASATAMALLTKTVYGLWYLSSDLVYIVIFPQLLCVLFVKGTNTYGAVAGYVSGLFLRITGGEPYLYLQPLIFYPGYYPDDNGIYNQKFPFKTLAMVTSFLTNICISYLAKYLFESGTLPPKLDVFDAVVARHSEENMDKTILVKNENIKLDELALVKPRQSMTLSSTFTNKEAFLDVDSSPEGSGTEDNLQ
EP2 modulator – modulates human prostaglandin E2 receptor EP2 signaling; induction, % at 25 µM; actives 0.83% (n = 260,000); P43116; EP2-expressing cells, cAMP HTRF FRET, PGE2 co-stimulation;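 active = compounds whose cAMP rise, as percent of the full-agonist control response, exceeds 60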;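 note: rat C6 glioma line stably carrying human EP2 under a CMV promoter; the protocol text gives 20 µM as final concentration; 100% = response of wells given 1 µM PGE2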
CHT block – inhibits the human high affinity choline transporter; actives 0.86% (n = 310,000); B-score at 10 µM; AID 488975; CHT-expressing cells, membrane potential dye, choline response; stronger effect = lower value; Q9GZV3;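 active = B-score over 3 SD under the library average, and starting fluorescence ratio not unusually high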;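 note: choline stimulus applied at its EC90 after an EC20 pre-addition; B-score computed on integrated fluorescence ratio after choline addition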
EP2 antag – EP2 receptor (human) inhibition. C6 glioma cells expressing human EP2, cAMP TR-FRET; cells stimulated with saturating PGE2. actives 0.52% (n = 260,000). P43116. inhibition, % at 25 µM. AID 1422;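 active = percent inhibition above 40 after rounding to a whole number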;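 note: rat C6 glioma host cells with rolipram phosphodiesterase inhibitor present; the protocol text gives 20 µM as final concentration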
CHT inh conf – confirmation of human choline transporter CHT inhibitors | shares compounds with CHT block | CHT-expressing cells, choline membrane potential dye; LV-to-AA substituted CHT, HEK293 cells | CHT activity remaining % of control (stronger effect = lower value), % at 10 µM | actives 70% (n = 2,400) | AID 493221;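 active = choline transporter activity left, mean of duplicates at 10 µM, below buffer-only control mean minus 3 SD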;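 note: depolarization triggered by choline at its EC90 following an EC20 pre-addition; 0% = hemicholinium-3 full block and 100% = buffer-only control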
HEK293 MPD ctr – activity in parental HEK293 cells lacking CHT. shares compounds with CHT block. membrane potential dye, choline response; active = decrease or increase beyond buffer ±3SD. membrane potential ratio readout (active if shifted either direction beyond buffer ±3SD; no single direction) at 10 µM. actives 4% (n = 2,400). AID 493222;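 note: parental cells lack the transporter so any hit is non-specific; ratio is peak minus trough fluorescence over baseline after EC90 choline challenge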
Active calls of the source: *; i = inactive; . = not tested or not shown. Rows were chosen to be rich in hits. Some 2.1% of all compounds tested hit in one or more screens of this group.

SMILES | CHT PAM | EP2 modulator | CHT block | EP2 antag | CHT inh conf | HEK293 MPD ctr
CC(C)(C)C(=O)Nc1cc(C(F)(F)F)ccc1N1CCOCC1 | i | -28 | i | 10 | . | .
COc1ccc(CN2CCC(O)(c3ccccc3)C2)cc1Cn1ccnc1 (configuration not stated) | . | -64 | . | 3 | . | .
Cc1oc(-c2ccc(Cl)cc2)nc1CS(=O)CC(=O)NC(C)c1ccccc1 (configuration not stated) | i | . | -6.5* | . | 39%* | i
COc1ccc(CCNC(=O)c2c[nH]c3c(OC)cccc3c2=O)cc1OC | . | -45 | . | 9 | . | .
CCN1CCCC1CN(Cc1cc2ccc(C)c(C)c2[nH]c1=O)C(=O)Nc1ccccc1 (configuration not stated) | . | -29 | . | 13 | . | .
C=Cn1ncc(CN(Cc2ccc(OC)c(OC)c2)CC2CCCO2)c1C (configuration not stated) | . | -16 | . | 8 | . | .
OCC1OC(n2cnc3c(NC4CCCCC4)ncnc32)C(O)C1O (configuration not stated) | i | 22 | -5.5* | 14 | 41%* | i
O=C(Nc1nnc(-c2ccc(F)cc2)o1)c1cc(Cl)sc1Cl | i | -20 | -6.8* | 13 | 63%* | i
O=C(CCCSc1nc2ccccc2[nH]1)N1CCN(c2ccccc2)CC1 | i | -28 | -5* | 4 | 58%* | i
Cc1ccc(OCCCN2CCOCC2)c([N+](=O)[O-])c1 | i | 21 | -6.1* | 3 | i | i
CCOc1ccc(Br)cc1S(=O)(=O)N1CCCC1 | i | 41 | -5.1* | 11 | 67%* | i
CC(C)(C)N1CC23C=CC(O2)C(C(=O)O)C3C1=O (configuration not stated) | . | -19 | . | 5 | . | .
Cn1c(N2CCC(C(=O)NCCc3ccc(O)cc3)CC2)nc2ccccc21 | . | -90 | . | 5 | . | .
COc1ccc(OCc2cccc(C(=O)Nn3cc([N+](=O)[O-])cn3)c2)cc1 | i | 30 | -7.1* | 9 | 69%* | i
N=C1CCCN1CC(=O)c1ccc(Cl)cc1 | i | 11 | -10* | 4 | 9.8%* | i
Cc1cc(C)nc(NS(=O)(=O)c2ccc(N3C(=O)c4ccccc4C3=O)cc2)n1 | i | 24 | i | 6 | . | .
CC1(C)C(C=C(Cl)Cl)C1C(=O)Nc1ccc(S(=O)(=O)Nc2ncccn2)cc1 (configuration not stated) | i | . | -5.1* | . | 33%* | i
O=C(OCC(=O)N1CCCc2ccccc21)c1ccc(Cl)nc1 | i | 1 | i | 8 | . | .
CC(=O)C1=C(O)C(=O)N(CC#N)C1c1ccc(C(C)(C)C)cc1 (configuration not stated) | . | 7 | . | 6 | . | .
O=C(CCn1[nH]c(=O)ccc1=O)N1CCCC1c1nc2ccccc2[nH]1 (configuration not stated) | . | 6 | . | . | . | .
COc1cccc(N2CCN(C(=O)C3CCCN(c4ncnc5c4nc4n5CCCCC4)C3)CC2)c1 (configuration not stated) | i | . | -5.7* | . | 38%* | i
COc1ccc(Cn2ccnc2SCC(=O)Nc2cccc(NC(C)=O)c2)cc1 | i | -15 | i | 7 | . | .
COc1ccc(-c2sc(Nc3ccc(F)c(F)c3F)nc2CCC(=O)NN)cc1 | i | . | -5.2* | . | i | i
CC1CCN(S(=O)(=O)c2ccc(S(=O)(=O)NC3CCCC3)cc2)CC1 | . | -54 | . | 10 | . | .
CC1CCN(CCc2nc3cc(NS(=O)(=O)c4ccccc4)ccc3n2C)CC1 | i | 7 | -9.3* | 5 | 37%* | i
SMILES | CHT PAM | EP2 modulator | CHT block | EP2 antag | CHT inh conf | HEK293 MPD ctr
CC(=O)/C=C/c1ccc2ccccc2n1 | i | 26 | -5.3* | 11 | i | i
CC1=NN(c2ccccc2)C(=O)C1(C)C | i | 20 | i | 12 | . | .
Cc1[nH]n2c(=O)cc(C(C)C)nc2c1-c1ccccc1 | i | 1 | -5.2* | . | i | i
COC(=O)c1sc(NC(=O)c2ccc([N+](=O)[O-])o2)c(C#N)c1C | i | -93 | -8* | 10 | 62%* | 2.5*
CC(C)(C)c1ccc(S(=O)(=O)/N=C2\C=C(NS(=O)(=O)c3ccccc3)C(=O)c3ccccc32)cc1 | i | . | -8.7* | . | 40%* | i
COc1ccccc1C(CNC(=O)c1cccc(NS(=O)(=O)c2ccc(C)c(F)c2)c1)N1CCCC1 (configuration not stated) | i | . | -5.6* | . | 15%* | i
COCCn1nnnc1C(c1ccc(OC)cc1)N1CCN(c2ccccc2OC)CC1 (configuration not stated) | . | 0 | . | 9 | . | .
Cc1ccsc1CNC12CC3CC(CC(C3)C1)C2 | i | 21 | -6.6* | 7 | 14%* | -13*
COc1ccc(-c2ccc(=O)n(CC3CCN(C(C)=O)CC3)n2)cc1OC | . | -13 | . | . | . | .
O=c1oc2ccccc2c(N2CCCC2)c1CN1CCCC1 | i | 0 | i | 2 | . | .
CC(C)C(=O)N1CCCc2cc(C(O)CN3CCC(C(F)(F)F)CC3)ccc21 (configuration not stated) | . | -44 | . | 5 | . | .
CCCC[n+]1c(-c2ccc(Cl)cc2Cl)csc1Nc1ccccc1 | i | 29 | i | 3 | . | .
OC(CN1CCC(O)(c2ccc(C(F)(F)F)cc2)CC1)c1ccc(Cl)cc1 (configuration not stated) | . | -67 | . | 5 | . | .
Clc1ccc(-c2cc(COc3ccccc3)on2)cc1 | i | -20 | i | 4 | . | .
Cc1ccc(-n2c(C)cc(=O)cc2C)c(C)c1 | i | 1 | -5* | 13 | 34%* | i
CC(=O)Nc1cccc(NC(=O)CSc2nc3cc4c(cc3cc2C)OCCO4)c1 | . | -92 | . | 17 | . | .
CNC(=S)N(CCN(C)C)Cc1cc2cc(OC)ccc2[nH]c1=O | . | -20 | . | 3 | . | .
CCOP(=O)(OCC)C(NC(=O)C(F)(F)F)c1ccccc1 (configuration not stated) | i | 10 | i | 5 | . | .
COc1cc(N)c(Cl)cc1C(=O)N1CCC(C(=O)c2nc3ccccc3s2)CC1 | . | -106 | . | . | . | .
O=C(NC1CC1)C1=C[C@H](c2ccc(Br)cc2)C[C@H](OCc2ccc(CO)cc2)O1 | i | -5 | -6.4* | 13 | 52%* | i
Cc1nc(SCC(N)=O)[nH]c(=O)c1Cc1ccc(OC(C)C)cc1 | i | 1 | -6.1* | 10 | i | i
Cc1ccc(NC(=O)CSc2nnc(-c3cccs3)n2C)cc1C | . | -36 | . | 10 | . | .
COc1ccc(NC(=S)N(Cc2ccco2)Cc2cc3ccc(C)c(C)c3[nH]c2=O)cc1 | . | 14 | . | 10 | . | .
